Assay results reported in PubChem BioAssay (EPA / NIEHS).
Some structures have more than one record in an assay (separate samples or runs), and their calls can disagree. Activity calls are given as the source filed them. How the source made its calls: active means hit-call score of the fitted dose curve at least 0.9, where 1 is the maximum; inactive means score below 0.9.

What was measured:
[1] = read-out: Interleukin-8 (IL8), CXCL8 (gene 3576); experiment: BSK_BF4T_IL8: BioMAP Diversity Plus: BF4T Assay for Interleukin-8 (IL8) Biomarker Activity (AID 2284263); conditions: primary human bronchial epithelial cells with fibroblasts
In short: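 Human bronchial epithelial cells with dermal fibroblasts co-culture; IL-8 measured by ELISA 24 hours after dosing, fitted vs DMSO. Cytotoxicity tracked in parallel cultures by SRB total-protein staining.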

[2] = read-out: Interleukin-1 alpha (IL1a), IL1A (gene 3552); experiment: BSK_BF4T_IL1a: BioMAP Diversity Plus: BF4T Assay for Interleukin-1 alpha (IL1a) Biomarker Activity (AID 2284264); conditions: primary human bronchial epithelial cells with fibroblasts
In short: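 Human bronchial epithelial cells co-cultured with dermal fibroblasts, dosed and read at 24 h. Secreted/surface IL-1α quantified by ELISA; gain-of-signal fitted relative to DMSO baseline. Parallel SRB total-protein staining tracked cytotoxicity.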

Decorin, DCN (gene 1634) = experiment: BSK_MyoF_Decorin: BioMAP Diversity Plus: MyoF Assay for Decorin Biomarker Activity (AID 2284265); conditions: primary human lung fibroblasts
In short: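 ELISA readout of decorin, 24 h post-dosing; primary human lung fibroblast (MyoF) culture; gain-of-signal fit vs DMSO baseline.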

KRT18 (gene 3875) [3] = experiment: BSK_BF4T_Keratin818: BioMAP Diversity Plus: BF4T Assay for Keratin 818 Biomarker Activity (AID 2284266); conditions: primary human bronchial epithelial cells with fibroblasts
In short: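 Co-culture of human bronchial epithelial cells and dermal fibroblasts, chemical exposure 24 h. Keratin 8/18 measured by ELISA; positive-direction fit vs DMSO. SRB total protein run in parallel cultures for cytotoxicity.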

[4] = read-out: Matrix Metallopeptidase 1 (MMP1), MMP1 (gene 4312); experiment: BSK_MyoF_MMP1: BioMAP Diversity Plus: MyoF Assay for Matrix Metallopeptidase 1 (MMP1) Biomarker Activity (AID 2284268); conditions: primary human lung fibroblasts
In short: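 Cells: human lung fibroblasts. Exposure: 24 h chemical dosing. Detection: ELISA for MMP1. Analysis: upward fitting against DMSO negative control.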

[5] = read-out: TIMP metallopeptidase inhibitor 1 (TIMP1), TIMP1 (gene 7076); experiment: BSK_MyoF_TIMP1: BioMAP Diversity Plus: MyoF Assay for TIMP metallopeptidase inhibitor 1 (TIMP1) Biomarker Activity (AID 2284269); conditions: primary human lung fibroblasts
In short: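 TIMP-1 levels were determined by ELISA in human lung fibroblasts treated for 24 h. DMSO served as negative control and baseline for upward curve fitting.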

[6] = read-out: Matrix Metallopeptidase 3 (MMP3), MMP3 (gene 4314); experiment: BSK_BF4T_MMP3: BioMAP Diversity Plus: BF4T Assay for Matrix Metallopeptidase 3 (MMP3) Biomarker Activity (AID 2284271); conditions: primary human bronchial epithelial cells with fibroblasts
In short: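 Co-culture of human bronchial epithelial cells and dermal fibroblasts dosed 24 h; MMP-3 measured by ELISA, positive-direction fit versus DMSO. Cytotoxicity tracked by SRB total-protein staining (560 nm) in parallel cultures.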

[7] = read-out: Tissue plasminogen activator (tPA), PLAT (gene 5327); experiment: BSK_BF4T_tPA: BioMAP Diversity Plus: BF4T Assay for Tissue plasminogen activator (tPA) Biomarker Activity (AID 2284272); conditions: primary human bronchial epithelial cells with fibroblasts
In short: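 tPA level quantified by ELISA at 24 h post-treatment in bronchial epithelial/dermal fibroblast co-cultures, gain of signal scored against DMSO baseline. Parallel cultures stained with 0.1% SRB (560 nm) to flag overt cytotoxicity.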

[8] = read-out: Matrix Metallopeptidase 9 (MMP9), MMP9 (gene 4318); experiment: BSK_BF4T_MMP9: BioMAP Diversity Plus: BF4T Assay for Matrix Metallopeptidase 9 (MMP9) Biomarker Activity (AID 2284276); conditions: primary human bronchial epithelial cells with fibroblasts
In short: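 Co-culture of human bronchial epithelial cells and dermal fibroblasts dosed for 24 h; MMP-9 quantified by ELISA and fitted upward versus DMSO. Cytotoxicity monitored in parallel cultures by SRB total-protein staining at the biomarker time point.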

[9] = read-out: Interleukin-8 (IL8), CXCL8 (gene 3576); experiment: BSK_IMphg_IL8: BioMAP Diversity Plus: IMphg Assay for Interleukin-8 (IL8) Biomarker Activity (AID 2284277); conditions: primary human endothelial cells with macrophages
In short: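 Co-culture of human venular endothelial cells and macrophages exposed to chemicals for 24 h; IL-8 quantified by ELISA and compared against the DMSO baseline, with SRB total-protein staining in parallel cultures for cytotoxicity.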

[10] = read-out: Intercellular Adhesion Molecule 1 (ICAM1), ICAM1 (gene 3383); experiment: BSK_BE3C_ICAM1: BioMAP Diversity Plus: BE3C Assay for Intercellular Adhesion Molecule 1 (ICAM1) Biomarker Activity (AID 2284278); conditions: primary human bronchial epithelial cells;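 further: cell-surface ICAM-1 protein level quantified by ELISA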
In short: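 Measured by ELISA: ICAM-1 expressed by primary human bronchial epithelial cells 24 h after compound treatment, with upward-direction fitting versus DMSO vehicle.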

[11] = read-out: Interferon-inducible T-cell alpha chemoattractant (ITAC), CXCL11 (gene 6373); experiment: BSK_BE3C_ITAC: BioMAP Diversity Plus: BE3C Assay for Interferon-inducible T-cell alpha chemoattractant (ITAC) Biomarker Activity (AID 2284279); conditions: primary human bronchial epithelial cells
In short: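 The assay measures I-TAC levels by ELISA in human primary bronchial epithelial cell cultures 24 hours after chemical treatment. Values reflect signal increase over the DMSO baseline.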

[12] = read-out: Interleukin-8 (IL8), CXCL8 (gene 3576); experiment: BSK_BE3C_IL8: BioMAP Diversity Plus: BE3C Assay for Interleukin-8 (IL8) Biomarker Activity (AID 2284280); conditions: primary human bronchial epithelial cells
In short: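 IL-8 signal gain, normalised to DMSO vehicle, was scored after a 24 h chemical exposure of primary human bronchial epithelial cells, with detection by ELISA.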

[13] = read-out: Epidermal growth factor receptor (EGFR), EGFR (gene 1956); experiment: BSK_BE3C_EGFR: BioMAP Diversity Plus: BE3C Assay for Epidermal growth factor receptor (EGFR) Biomarker Activity (AID 2284281); conditions: primary human bronchial epithelial cells
In short: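 Compound is added to human bronchial epithelial cells, cells incubate 24 h, then EGFR is detected by ELISA. Values reflect positive-direction fitting relative to DMSO.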

KRT18 (gene 3875) [14] = experiment: BSK_BE3C_Keratin818: BioMAP Diversity Plus: BE3C Assay for Keratin 818 Biomarker Activity (AID 2284282); conditions: primary human bronchial epithelial cells
In short: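 BE3C: human bronchial epithelial primary cells, 24 h exposure, Keratin 8/18 ELISA; DMSO = negative control/baseline; cytotoxicity by parallel SRB stain (0.1% SRB after 10% TCA fixation, 560 nm).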

[15] = BSK_MyoF_SRB: Viability Assessment in the BioMAP Diversity Plus: MyoF Assay (AID 2284267); conditions: primary human lung fibroblasts;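 further: total protein by SRB absorbance in parallel cultures as cytotoxicity measure; cells assessed 24 h after compound addition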
In short: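 Cytotoxicity in primary human lung fibroblasts is gauged by SRB total-protein staining 24 h after dosing, with DMSO as the negative control.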

[16] = read-out: Matrix Metallopeptidase 1 (MMP1), MMP1 (gene 4312); experiment: BSK_BF4T_MMP1: BioMAP Diversity Plus: BF4T Assay for Matrix Metallopeptidase 1 (MMP1) Biomarker Activity (AID 2284270); conditions: primary human bronchial epithelial cells with fibroblasts
In short: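 Co-culture of human bronchial epithelial cells and dermal fibroblasts; MMP-1 levels measured by ELISA 24 hours after chemical dosing, relative to DMSO. Cytotoxicity checked in parallel cultures by SRB total-protein staining.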

[17] = BSK_BF4T_SRB: Viability Assessment in the BioMAP Diversity Plus: BF4T Assay (AID 2284274); conditions: primary human bronchial epithelial cells with fibroblasts
In short: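 Co-culture of human bronchial epithelial cells and dermal fibroblasts (BioMAP BF4T) exposed 24 h. Total protein by sulforhodamine B staining (0.1% SRB after 10% TCA fixation, 560 nm) in parallel cultures; fitted vs DMSO.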

Measured: AC50

O=C(O)C(F)(F)C(F)(F)OC(F)(F)F
not listed: [15] | [16] | [17]
inactive: all other assays above

O=C(O)C(F)(F)C(F)(F)C(F)(F)C(F)(F)C(F)(F)C(F)(F)C(F)(F)C(F)(F)C(F)(F)C(F)(F)C(F)(F)C(F)(F)C(F)(F)F
inactive: [1] | [2] | Decorin, DCN (gene 1634) | KRT18 (gene 3875) [3] | [4] | [6] | [7] | [8] | [9] | [10] | [11] | [12] | [13] | KRT18 (gene 3875) [14]
active: [6] 1.68 µM | [11] 0.0259 µM

FC1CC(F)(F)C(F)(F)C1(F)F (centres undefined)
not listed: [5] | [15] | [16] | [17]
inactive: all other assays above

C=C(C)C(=O)OCC(F)(F)C(F)(F)C(F)(F)F
not listed: [15] | [16] | [17]
inactive: all other assays above

CC(=O)Nc1ccc(N=Nc2cc(C)ccc2O)cc1
inactive: Decorin, DCN (gene 1634) | [15]
active: [4] 31 µM

C=CC(=O)OCC(F)(F)C(F)(F)C(F)(F)C(F)(F)C(F)(F)C(F)(F)C(F)(F)F
not listed: [5] | [15]
inactive: all other assays above

C#C[C@]1(O)CC[C@H]2[C@@H]3CCc4cc(OC)ccc4[C@H]3CC[C@@]21C
active: [4] 20 µM
inactive: Decorin, DCN (gene 1634)

CCc1ccc(C(c2ccc(CC)cc2)C(Cl)Cl)cc1
active: [4] 8.65 µM
inactive: Decorin, DCN (gene 1634) | [5]

CCCCCCCOC(=O)c1ccccc1C(=O)OCCCCCCC
inactive: Decorin, DCN (gene 1634) | [4] | [5]

CCN(CC)c1ccc2c(C)cc(=O)oc2c1
inactive: Decorin, DCN (gene 1634) | [4]
